Data reported in PubChem BioAssay AID1259415 (National Center for Advancing Translational Sciences (NCATS), 2018).
About 18,000 (4.4%) of roughly 410,000 compounds were called active. Roughly 7% stayed inconclusive and do not appear here. The full list was thinned out, with actives kept by preference. Values without a mark were called inactive. Cut-off read from the data, not from the text of the source: active = activity change below about -60%; inconclusive = no clear call, values can overlap the other calls; inactive = above about -39%.

Test: qHTS Assay for inhibitors of the human cytomegalovirus (HCMV)
Conditions: HFF cells, HCMV-luciferase reporter, 72 h; at 57.5 µM; hits give low values
Summary of the method: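 Steps: HFFs plated, 16 h 37C; compounds added; HCMV-luciferase added to MOI 1 PFU/cell; 72 h 37C; OneGlo reagent, 5 min room temperature; luminescence read, normalized to controls.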
% is set by controls: 0 for no effect and ±100 for the full control effect.

Structure (SMILES) | activity change, negative = inhibition
Cc1cccc(C(=O)OCC(=O)NC(C)C2CC3CCC2C3)c1O (centres undefined) | 50.9%
CC(=O)c1c(C)n(S(=O)(=O)c2ccc(Cl)cc2)c2ccc(NS(=O)(=O)c3ccc(Cl)cc3)cc12 | 1.89%
O=C(CN1CCN(c2ccc(Cl)cc2)CC1)NCc1cccs1 | -26.2%
CCOc1cc(/C=N/NC(=O)c2cccc(S(=O)(=O)N3CCOCC3)c2)ccc1OCC(=O)N(C)C | -10.8%
C/C(Cc1ccccc1)=N\NC(=O)CNC(=O)c1ccccc1Cl | 22.5%
Cc1ccc(NC(=O)N2c3ccccc3SC2c2ccco2)c(C)c1 (centres undefined) | -32.4%
O=c1n(Cc2cccc(C(F)(F)F)c2)c2ccccc2c2nc(-c3ccccc3)nn12 | 26.8%
COc1ccc(C2(CNC(=O)Cc3ccc(OC)c(OC)c3)CCCC2)cc1 | -33.6%
Cn1c(N)c(C(=O)COC(=O)c2ccc3ccccc3c2)c(=O)n(C)c1=O | 7.39%
C=CCOC(=O)C1=C(C)NC(C)=C(C(=O)OCC=C)C1c1cccs1 | -12.1%
CCc1ccc(C(=O)C(C)OC(=O)CN2C(=O)NC3(CCCC3)C2=O)cc1 (centres undefined) | -31.9%
CC(=O)Nc1ccc(-c2ccnc3c2CC(C(=O)NC(C)C)O3)cc1 (centres undefined) | -16.6%
COc1ccc(C(=O)/C=C/c2ccc(-c3ccccc3)cc2)cc1CSCC(=O)O | -1.55%
COc1cccc(CNC(=O)Cc2csc3nc(-c4ccccc4)cn23)c1 | -6.98%
O=C(O)C1CSC(c2cccnc2)N1 (centres undefined) | -2.83%
CC(=O)Nc1ccc(NC(=O)C2CCCN(S(=O)(=O)c3ccc4c(c3)CCCC(=O)N4)C2)cc1 (centres undefined) | 20.2%
Cc1cc(C)cc(OCC(=O)Nc2c(C(=O)c3ccccc3)oc3ccccc23)c1 | 0.353%
Cc1nnc(N2CCC(C(=O)Nc3ccc(F)cc3)CC2)c2nn(-c3ccc(Cl)cc3)c(C)c12 | -83.4% (active)
COc1ccccc1NC(=O)COc1ccc(C(=O)OCC(=O)N(C(C)C)C(C)C)cc1OC | -9.98%
Cn1sc(=O)c2cc(S(=O)(=O)NC3CC3)ccc21 | -82.6% (active)
CCOc1cc(C(=O)NCCc2csc3nc(-c4ccc(C)cc4)nn23)cc(OCC)c1OCC | -29.1%
Cc1ccc2nc(/C(C#N)=C\c3ccc(OC(=O)c4cccs4)cc3)[nH]c2c1 | -67.5% (active)
COc1cc2[nH]c(=S)n(Cc3ccc(F)cc3)c(=O)c2cc1OC | -63.8% (active)

Structure (SMILES) | activity change, negative = inhibition
Cc1ccc(-n2ncc3c(NCCCn4ccnc4)ncnc32)cc1Cl | 7.64%
Cc1ccccc1NC(=O)C1CCCN(C(=O)NCc2ccccc2)C1 (centres undefined) | -18.4%
CCOc1cccc(NC(=O)CSc2ncc(-c3ccc(Cl)cc3)[nH]2)c1 | -2.16%
CC(=O)NC(CC(=O)Nc1ccc(S(=O)(=O)N2CCOCC2)cc1)c1ccccc1 (centres undefined) | 0%
CN(C(=O)CN1CCN(c2cc(-c3ccc(OCc4ccccc4)cc3)ncn2)CC1)c1ccccc1 | -71.2% (active)
CCOc1cc(CNC(=O)c2sc3ncnc(N(C)C4CCCCC4)c3c2C)ccc1OC | -22.8%
CC[C@H](C)[C@H]1CNC(=O)C(=O)N1CC1CCN(CCc2ccc(OC)c(OC)c2)CC1 | 15.6%
COC(=O)/C=C\C(=O)Nc1cccc([N+](=O)[O-])c1 | -87.4% (active)
COc1ccc2[nH]c3nc(SCC(=O)NC4CC4)nnc3c2c1 | 13.8%
CSc1ccc(C2c3c(oc4ccccc4c3=O)C(=O)N2CCCN2CCOCC2)cc1 (centres undefined) | 7.95%
CC1=C(c2ccc(Cl)cc2)S(=O)(=O)N=C1N1CCN(c2cc(C)ccc2C)CC1 | 8.61%
COc1cccc(-n2c(=O)c3c(C)c(C(=O)N(C)C)sc3n(Cc3cccc(C)c3)c2=O)c1 | -2.38%
CCOc1ccc(N(Cc2ccccc2)C(=O)c2nc(S(C)(=O)=O)ncc2Cl)cc1 | -101% (active)
O=C(Nc1ccc(S(=O)(=O)N2CCC(c3nc4ccccc4s3)CC2)cc1)c1ccccc1F | -12.7%
Cc1cccc(NC(=O)c2ccc(COc3ccccc3[N+](=O)[O-])o2)n1 | -4.62%
CCN(Cc1ccccc1)Cc1c(O)ccc2c(=O)c(-c3ccc(Cl)cc3Cl)coc12 | 1.81%
CCN(C(=O)c1ccc(Br)cc1)c1ccccc1 | 7.23%
O=c1c2ccccc2ncn1CCCCOc1ccccc1F | -105% (active)
CN(CC(=O)NCc1cccnc1)S(=O)(=O)c1cc(Cl)ccc1Cl | -21.9%
O=C(N/N=C/c1ccc(Br)o1)c1cncc(Br)c1 | -102% (active)
Cc1ccc(-n2nc3c(=O)n(C(C)C(=O)NCc4ccc5c(c4)OCO5)nc(C)c3c2C)cc1 (centres undefined) | -83.4% (active)
COc1ccc2c(c1)c(=O)c(S(=O)(=O)c1ccc(F)cc1)cn2CC(=O)Nc1ccc(C)cc1C | -7.71%
CN(C)S(=O)(=O)c1cc(C(=O)N2CCC(C(=O)O)(c3ccccc3)CC2)ccc1Cl | 14.8%

Structure (SMILES) | activity change, negative = inhibition
COc1ccc(CCN2C(=O)N(c3cccc(OC)c3)C(=O)C2CC(=O)Nc2ccccc2)cc1 (centres undefined) | 30.6%
COc1ccc(C)cc1S(=O)(=O)Nc1cc2c3c(c1)CCC(=O)N3CCC2 | 0.474%
COc1ccc(NC(=O)c2ccc3oc(=O)c(S(=O)(=O)c4ccc(F)cc4)cc3c2)c(OC)c1 | 10.2%
Cc1nn2c(=O)cc(COC(=O)c3cccc(NC(=O)COc4ccccc4Cl)c3)nc2s1 | 14%
NC(=O)CSc1nc2c(oc3ccccc32)c(=O)n1Cc1ccccc1 | -22.4%
CCc1ccc(N(CC(=O)Nc2sc3c(c2C(=O)OC)CCCC3)S(C)(=O)=O)cc1 | 40.2%
CCCCN(C)C(=O)c1ccc2c(c1)N(CC)C(=O)c1ccccc1S2(=O)=O | -8.24%
CS(=O)(=O)c1ccccc1C(=O)Nc1ccc2sccc2c1 | 22.5%
CC(C)Cn1c(C2CC(=O)N(c3ccccc3Cl)C2)nc2ccccc21 (centres undefined) | -19.6%
Cc1ccc2nc(N3CCN(c4cccc(Cl)c4)CC3)c3nnnn3c2c1 | -71.6% (active)
Cc1ccc(S(=O)(=O)c2c(Nc3cccc(Cl)c3)sc(C(=O)c3ccc4c(c3)OCO4)c2N)cc1 | 9.79%
Cc1cc(N=CC2=C(O)CCCC2=O)no1 | 2.05%
Cc1cccc(N2CCN(C(=O)CCn3c(=O)c4cccn4c4cccnc43)CC2C)c1 (centres undefined) | 15%
CC(Sc1oc(-c2ccco2)nc1S(=O)(=O)c1ccc(Br)cc1)c1ccccc1 (centres undefined) | 0.136%
Cc1ccc(C)c(N2CCN(C(=O)CCCCCn3c(=S)[nH]c4ccc(N5CCOCC5)cc4c3=O)CC2)c1 | -88.3% (active)
CCOC(=O)C1Sc2[nH]c(=O)sc2C(c2ccc(Cl)cc2)C1C(=O)OCC (centres undefined) | -32.8%
CCOC(=O)N1CCC(NC(=O)C(NS(=O)(=O)c2ccc3c(c2)CCN3C(=O)CC)C(C)C)CC1 (centres undefined) | 1.92%
CC(C)CN(CC(C)C)C(=O)CN1c2cccc3cccc(c23)S1(=O)=O | 51.7%
COc1ccccc1CNS(=O)(=O)c1cc(Br)cc2c1N(C(C)=O)C(C)C2 (centres undefined) | -27.7%
CSc1nsc(NC(=O)Nc2ccccc2)n1 | -76.6% (active)
CCOC(=O)c1ccc(NC(=O)c2csc3c2CCCCC3)cc1 | 26.3%
CCOC(=O)CNC(=O)CN1C(=O)CCSc2ccccc21 | 55.2%
COc1ccc(C2(Nc3cccc(F)c3)C(=O)c3ccccc3C2=O)cc1 | 3.54%

Structure (SMILES) | activity change, negative = inhibition
Cc1nn(-c2ccc([N+](=O)[O-])cc2)c(N)c1-c1ccccc1 | -65.4% (active)
CCOC(=O)C1CCCN(C(=O)Cn2ncc3c(C)n(Cc4ccc(F)cc4)c(C)c3c2=O)C1 (centres undefined) | -24.7%
Cc1ccc(N(C)C(=O)C2CCN(S(=O)(=O)c3ccc4c(c3)CCCN4C(=O)C3CCC3)CC2)cc1 | 8.58%
COc1cc(/C=C2/SC(=S)N(Cc3ccccc3)C2=O)cc(OC)c1O | -63.1% (active)
Cc1cccc(-n2nc3c(c2NC(=O)c2ccc(Br)o2)CSC3)c1C | 14.4%
Cc1ccc(-c2cnc(C3CC3)o2)cc1S(=O)(=O)Nc1cccc(C)c1C | -35%
COc1ccc(NC(=O)c2cc3cc(C)ccc3n2C)cc1 | 5.58%
CCN(CC)c1ccc(/C=N/NC(=O)CNC(=O)c2cccs2)cc1 | -20%
Cc1ccc(-c2cn3cc(C)ccc3n2)cc1 | -91.4% (active)
COC(=O)c1ccc(-c2nc3cc(NC(C)=O)ccc3o2)cc1 | 13.5%
O=C(CN1C(=O)COc2ccc(S(=O)(=O)N3CCCCCC3)cc21)N1CCN(c2cccc(C(F)(F)F)c2)CC1 | -23.3%
O=C(CSCc1cnn(-c2ccccc2)c1-n1cccc1)NCc1ccccc1Br | -36.4%
Cc1cc2nc(NC(=O)c3ccc(S(=O)(=O)N4CCOCC4)cc3)sc2cc1C | 3.59%
CC1CCCN(Cc2nc3c(c(=O)n(C)c(=O)n3C)n2CC(=O)c2ccccc2)C1 (centres undefined) | -14.9%
c1cncc(CNCCc2c[nH]c3ccccc23)c1 | -8.49%
Cc1cc(C(=O)Nc2cccc(C(F)(F)F)c2)c2c(C)nn(-c3cccc(F)c3)c2n1 | -98.1% (active)
Cc1cc(C)c2nc3nc(C)cc(C)c3c(N)c2c1 | -100% (active)
COc1ccc(OC)c(CNC(=O)CN2C(=O)CCn3nc(-c4cn(C)c5ccccc45)cc32)c1 | 3.11%
CCn1c(-c2ccncc2)n[nH]c1=S | -21.8%
Cc1ccnc(SCC(=O)Nc2cccc(S(=O)(=O)N3CCOCC3)c2)n1 | -25.4%
